# PubChem BioAssay (EPA / NIEHS)
# Inconclusive results are not listed. Active and inactive are the calls of the source. The calls were made as follows, unless noted: active = hit-call score of the fitted dose curve at least 0.9, where 1 is the maximum; inconclusive = response in the unintended direction; inactive = score below 0.9.
# Columns and labels:
# [1] = biological target: PGR (gene 5241) (UniProt P06401); test: TOX21_PR_BLA_Followup_Antagonist_ratio: Tox21 HEK293 Progesterone Receptor (PR) Antagonism Beta-lactamase Follow-Up Assay, Ratio (AID 2283934);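 also: PR-UAS-bla HEK293T cells stimulated with 1 nM R5020 agonist for 16 hr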
# In short: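 Antagonist mode used 1 nM R5020 (final) as agonist on a beta-lactamase reporter line in HEK293T cells. Activity was taken from the substrate cleavage ratio after 16 hr exposure.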
# [2] = TOX21_PR_BLA_Followup_Agonist_viability: Viability Assessment in the Tox21 HEK293 Progesterone Receptor (PR) Agonism Beta-lactamase Follow-Up Assay (AID 2283935);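 also: signal loss means lower viability so actives are cytotoxic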
# In short: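 Multiplexed viability counter-screen: ATP-coupled luciferase signal measured after 30 min at room temperature, following 16 hr compound treatment of PR-UAS-bla HEK293T cells grown in charcoal-stripped serum.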
# [3] = TOX21_PR_BLA_Followup_Antagonist_viability: Viability Assessment in the Tox21 HEK293 Progesterone Receptor (PR) Antagonism Beta-lactamase Follow-Up Assay (AID 2283936);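 also: hits lower the luminescence signal meaning cytotoxicity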
# In short: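 PR-UAS-bla HEK293T cells (3,000/well, 2% charcoal-stripped FBS) given compound plus R5020 agonist, 16 h at 37C. CellTiter-Glo added after bla read, 30 min at room temperature; luminescence loss indicates cytotoxicity.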
# [4] = biological target: PGR (gene 5241) (UniProt P06401); test: TOX21_PR_LUC_Followup_Antagonist: Tox21 HEK293 Progesterone Receptor (PR) Antagonism Luciferase Follow-Up Assay (AID 2283938);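 also: curve fitted upward as signal gain over DMSO baseline despite antagonist label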
# In short: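 Luminescence from ONE-Glo was measured 30 min after reagent addition, following 16 h exposure of HEK293-PR-A-luc cells (3,000/well, plated 5 h earlier) to DMSO-dissolved compounds at 37C; DMSO served as baseline.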
# [5] = TOX21_PR_LUC_Followup_Agonist_viability: Viability Assessment in the Tox21 HEK293 Progesterone Receptor (PR) Agonism Luciferase Follow-Up Assay (AID 2283941);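 also: loss of signal means cytotoxicity so actives lower viability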
# In short: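 Luminescent ATP quantitation (CellTiter-Glo) serves as the read-out; a drop flags cytotoxic compounds. Cells are HEK293-PR-A-luc grown in 10% charcoal-stripped FBS, plated 3,000/well, and exposed to compound for 16 h.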
# [6] = TOX21_PR_LUC_Followup_Antagonist_viability: Viability Assessment in the Tox21 HEK293 Progesterone Receptor (PR) Antagonism Luciferase Follow-Up Assay (AID 2283940)
# In short: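 Cellular ATP, measured with luciferase-coupled CellTiter-Glo, served as the viability endpoint after HEK293-PR-A-luc cells were exposed to test compounds for 16 h at 37C.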
# [7] = CEETOX_H295R_TESTO_noMTC: CeeTox H295R High-throughput Steroidogenesis Assay for Testosterone (TESTO), maximum tolerated concentration (MTC) filtered results only (AID 2283924; active = hit-call score of the fitted dose curve at least 0.9, where 1 is the maximum; inactive = score below 0.9); settings: actives raise or lower the signal
# In short: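 H295R cells prestimulated 48 h with 10 uM forskolin, then exposed 48 h to chemicals in 0.1% DMSO final. Testosterone in medium quantified by MTBE extraction and HPLC-MS/MS; bidirectional fit versus DMSO, concentrations […] filtered by MTT-based maximum tolerated concentration.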
# [8] = biological target: PGR (gene 5241) (UniProt P06401); test: TOX21_PR_BLA_Followup_Agonist_ratio: Tox21 HEK293 Progesterone Receptor (PR) Agonism Beta-lactamase Follow-Up Assay, Ratio (AID 2283933)
# In short: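 Agonist-mode follow-up in HEK293T cells carrying a UAS-driven beta-lactamase reporter, grown in 2% charcoal-stripped serum. Compounds act for 16 hr; activity is the ch2/ch1 cleavage ratio, with same-well CellTiter-Glo viability run in parallel.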
# [9] = biological target: PGR (gene 5241) (UniProt P06401); test: TOX21_PR_LUC_Followup_Agonist: Tox21 HEK293 Progesterone Receptor (PR) Agonism Luciferase Follow-Up Assay (AID 2283937; active = hit-call score of the fitted dose curve at least 0.9, where 1 is the maximum; inactive = score below 0.9)
# In short: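 Agonist mode: reporter cells carrying PR-A and luciferase are treated 16 h with test compounds at 37C. Luciferase induction is measured by luminescence and fitted upward against DMSO.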
# PGR (gene 5241), sequence (P06401 whole entry, looked up): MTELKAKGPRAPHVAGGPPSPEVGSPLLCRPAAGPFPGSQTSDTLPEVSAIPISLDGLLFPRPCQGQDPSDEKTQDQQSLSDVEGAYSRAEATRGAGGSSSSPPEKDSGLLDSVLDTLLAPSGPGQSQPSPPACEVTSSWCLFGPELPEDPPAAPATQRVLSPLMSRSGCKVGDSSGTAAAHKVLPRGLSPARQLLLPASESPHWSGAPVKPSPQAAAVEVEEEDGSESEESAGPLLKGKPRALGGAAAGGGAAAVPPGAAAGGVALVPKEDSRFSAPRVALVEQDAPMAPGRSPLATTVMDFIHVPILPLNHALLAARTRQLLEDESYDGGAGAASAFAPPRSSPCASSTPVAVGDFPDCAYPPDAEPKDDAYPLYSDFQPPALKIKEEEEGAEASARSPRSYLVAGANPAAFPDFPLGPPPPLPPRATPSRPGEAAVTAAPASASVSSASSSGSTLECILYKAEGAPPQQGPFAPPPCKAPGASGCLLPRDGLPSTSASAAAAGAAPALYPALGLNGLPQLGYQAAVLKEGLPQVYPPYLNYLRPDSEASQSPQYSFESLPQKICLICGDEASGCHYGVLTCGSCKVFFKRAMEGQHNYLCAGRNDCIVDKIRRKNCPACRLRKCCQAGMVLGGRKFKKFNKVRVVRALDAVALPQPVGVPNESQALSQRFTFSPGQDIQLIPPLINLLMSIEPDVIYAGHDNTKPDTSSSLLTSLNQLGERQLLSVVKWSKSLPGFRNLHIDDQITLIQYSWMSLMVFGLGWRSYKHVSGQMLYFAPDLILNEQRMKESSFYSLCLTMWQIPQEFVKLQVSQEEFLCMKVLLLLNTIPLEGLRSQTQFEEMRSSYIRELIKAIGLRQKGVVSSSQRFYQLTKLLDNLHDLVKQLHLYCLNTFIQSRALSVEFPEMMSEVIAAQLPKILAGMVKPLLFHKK
structure (smiles),measurement,setting,value
Oc1ccc(C(c2ccc(O)cc2)(C(F)(F)F)C(F)(F)F)cc1,AC50,[1],53.5 µM (active)
same,outcome,[2],inactive
same,outcome,[3],inactive
same,AC50,[4],54.7 µM (active)
same,outcome,[5],inactive
CC(C)(c1ccccc1)c1ccc(O)cc1,AC50,[1],32.7 µM (active)
same,outcome,[2],inactive
same,outcome,[3],inactive
same,AC50,[4],35.3 µM (active)
same,outcome,[6],inactive
same,outcome,[5],inactive
C[C@]12CCC(=O)C=C1CC[C@@H]1[C@@H]2CC[C@@]2(C)[C@H]1CC[C@]2(C)O,outcome,[1],inactive
same,outcome,[2],inactive
same,outcome,[3],inactive
same,outcome,[4],inactive
CCCCCCCCOC(=O)c1ccccc1C(=O)OCCCCCCCC,outcome,[7],inactive
ClC1=C(Cl)[C@]2(Cl)[C@@H]3[C@@H]4C[C@@H]([C@H]5O[C@@H]45)[C@@H]3[C@@]1(Cl)C2(Cl)Cl,AC50,[1],20.3 µM (active)
same,outcome,[2],inactive
same,outcome,[3],inactive
same,AC50,[4],18.2 µM (active)
same,outcome,[6],inactive
CCCCCCCCCc1ccc(O)cc1,AC50,[1],68.3 µM (active)
same,outcome,[2],inactive
same,outcome,[3],inactive
same,outcome,[4],inactive
same,outcome,[6],inactive
ClC(Cl)=C(c1ccc(Cl)cc1)c1ccc(Cl)cc1,AC50,[1],24.9 µM (active)
same,outcome,[2],inactive
same,outcome,[3],inactive
same,AC50,[4],21.6 µM (active)
same,outcome,[6],inactive
same,outcome,[5],inactive
COc1ccc(O)c(C(C)(C)C)c1,outcome,[2],inactive
same,outcome,[3],inactive
same,outcome,[4],inactive
same,outcome,[6],inactive
same,outcome,[5],inactive
C[C@]12CCC(=O)C=C1CC[C@@H]1[C@@H]2CC[C@]2(C)C(=O)CC[C@@H]12,AC50,[1],9.75 µM (active)
same,outcome,[2],inactive
same,outcome,[3],inactive
same,outcome,[4],inactive
same,outcome,[6],inactive
same,outcome,[5],inactive
CCC(=O)O[C@H]1CC[C@H]2[C@@H]3CCC4=CC(=O)CC[C@]4(C)[C@H]3CC[C@]12C,AC50,[8],12 µM (active)
same,outcome,[1],inactive
same,outcome,[2],inactive
same,outcome,[3],inactive
same,AC50,[9],6.3 µM (active)
same,outcome,[4],inactive
same,outcome,[6],inactive
same,outcome,[5],inactive
